# According to PubChem BioAssay AID1645855 (Buhrlage Lab, Dana-Farber Cancer Institute and Novartis …, 2021):
# Out of some 47,000 compounds screened, about 3,100 (6.6%) were called active. The list comes from a sample in which actives are over-represented; it also holds similar structures and randomly drawn compounds. Unmarked numbers belong to inactive results. Cut-off read from the data, not from the text of the source: active = inhibition above about 30%; inactive = the rest.
# Target: Ubiquitin carboxyl-terminal hydrolase 17-like protein 5 (Homo sapiens) (UniProt A8MUK1)
# Experiment: blocks human USP17 ubiquitin-rhodamine cleavage (AID 1645855)
# Settings: purified USP17, Ub-rhodamine cleavage fluorescence, 3 h; at 50 µM; hits give high values
# Ubiquitin carboxyl-terminal hydrolase 17-like protein 5 (Homo sapiens), sequence (A8MUK1 whole entry, looked up): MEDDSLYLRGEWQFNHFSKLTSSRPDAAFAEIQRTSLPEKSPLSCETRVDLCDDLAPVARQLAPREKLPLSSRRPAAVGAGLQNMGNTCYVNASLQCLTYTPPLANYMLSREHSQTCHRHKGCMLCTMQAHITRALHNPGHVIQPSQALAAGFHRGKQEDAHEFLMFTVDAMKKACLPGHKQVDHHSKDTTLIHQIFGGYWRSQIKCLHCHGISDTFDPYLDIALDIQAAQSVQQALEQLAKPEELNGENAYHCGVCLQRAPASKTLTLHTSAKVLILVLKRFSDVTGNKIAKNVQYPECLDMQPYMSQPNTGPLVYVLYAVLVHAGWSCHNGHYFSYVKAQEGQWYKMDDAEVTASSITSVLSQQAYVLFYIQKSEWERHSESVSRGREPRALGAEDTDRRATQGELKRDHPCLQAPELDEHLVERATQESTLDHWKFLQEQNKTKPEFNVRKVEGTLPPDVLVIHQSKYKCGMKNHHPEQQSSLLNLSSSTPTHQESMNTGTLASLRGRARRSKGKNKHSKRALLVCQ
row,Compound,inhibition
1,CC(=O)c1ccc(N2CCN(C(=O)c3ccc4noc(-c5ccccc5)c4c3)CC2)cc1,-0.00315%
2,CC(=O)CCCSc1ncnc2c1sc1nc(N3CCOCC3)c3c(c12)CC(C)(C)OC3,16.1%
3,Cc1ccc(C)c(S(=O)(=O)Nc2ccc(C(=O)NCc3ccc(F)cc3)cc2)c1,-4.3%
4,O=C(Cc1c(Cl)cccc1Cl)NCc1cccc(C(F)(F)F)c1,34.4% (active)
5,COc1cccc(-c2ocnc2C(=O)NCc2ccc(OC)c(OC)c2)c1,-10.8%
6,O=C(CCc1nnc2ccc(N3CCCCC3)nn12)Nc1ccc(S(=O)(=O)N2CCCCCC2)cc1,16.3%
7,COc1ccccc1CC(=O)Nc1cc(S(=O)(=O)N2CCOCC2)ccc1N1CCN(C)CC1,-26.7%
8,CC(C)C(=O)Nc1nc2cc(NS(=O)(=O)c3ccccc3)ccc2s1,4.36%
9,Cc1nn(-c2ccccc2)c(C)c1S(=O)(=O)N1CCCCC1,3.01%
10,O=C(NC1CCCC1)C1c2cc(Br)ccc2OCC(=O)N1C1CCCC1 (stereo not given),-0.00685%
11,O=C(Nc1ccc2c(c1)OCO2)c1sc2cc(Cl)ccc2c1Cl,-7.31%
12,O=C(OCc1ccccc1F)c1cc(-c2ccccc2)nc2ccccc12,7.27%
13,CN(c1ccccc1)c1nc(=O)n(CC(=O)Nc2ccc3c(c2)OCCO3)c2ccccc12,54% (active)
14,CNC(=O)c1cnn2c(C3CCCN(c4ncccn4)C3)ccnc12 (stereo not given),2.6%
15,COc1cccc(-c2cn3c4c(=O)n(C)c(=O)n(C)c4nc3n2-c2ccc(OC)c(OC)c2)c1,20.6%
16,CCOc1ccccc1NC(=O)Cc1cccs1,43.3% (active)
17,COc1ccc(C(=O)CC(c2ccc(Cl)cc2)S(=O)(=O)c2ccccc2)cc1 (stereo not given),4.59%
18,COc1ccc(C)cc1NC(=O)Cn1c(=O)nc(N(C)c2ccccc2)c2ccccc21,14.1%
19,CC(=O)Nc1ccc(C(=O)CSc2nc3ccc(C)cc3[nH]2)cc1,12.1%
20,CN1CC(c2ncn[nH]2)c2cc(C(=O)NCc3ccccc3)ccc21 (stereo not given),-5%
21,Cc1nccc(C2CN(C(=O)CCc3c[nH]c4ccccc34)CCO2)n1 (stereo not given),-0.542%
22,Fc1ccc(-n2cc(-c3ccccc3)c3c(NCc4ccco4)ncnc32)cc1,-3.63%
23,COc1ccccc1NC(=O)c1cccc(S(=O)(=O)N2CCc3ccccc32)c1,-7.94%
24,Cc1ccc(-c2noc(-c3cccc(OCC(=O)N(C)C)c3)n2)cc1,50.7% (active)
25,Cc1cccc(N2CCN(C(=O)C3CCCN(S(=O)(=O)N4CCC5(CC4)OCCO5)C3)CC2)c1C (stereo not given),9.89%
